Rtt109 HAT inh: C. albicans Rtt109 histone acetyltransferase inhibition; Q5AAJ8; purified Rtt109/Vps75, ThioGlo CoA-SH fluorescence, 4 h; inhibition, % at 34.9 µM; 330,000 tested, 0.16% active; AID 540336;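 active = inhibition of at least 50% in every replicate; inconclusive = best replicate reaches 50% inhibition but some replicates fall short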
Target sequence (Q5AAJ8 whole entry, looked up): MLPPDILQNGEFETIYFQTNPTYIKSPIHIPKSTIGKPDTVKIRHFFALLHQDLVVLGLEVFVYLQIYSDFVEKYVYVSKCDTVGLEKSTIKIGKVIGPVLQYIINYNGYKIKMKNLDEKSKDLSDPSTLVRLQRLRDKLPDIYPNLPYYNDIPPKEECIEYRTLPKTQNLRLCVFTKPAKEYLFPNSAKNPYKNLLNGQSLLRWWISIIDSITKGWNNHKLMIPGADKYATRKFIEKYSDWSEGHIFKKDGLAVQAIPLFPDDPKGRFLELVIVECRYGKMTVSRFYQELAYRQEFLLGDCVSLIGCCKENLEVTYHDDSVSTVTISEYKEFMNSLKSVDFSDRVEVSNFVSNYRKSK
MITF act: activators of MITF-driven TRPM1 promoter activity in SK-MEL-5 cells; SK-MEL-5 TRPM1-promoter luciferase, 24 h; % of positive control, neutral wells = 0; activation, % at 12.5 µM; 300,000 tested, 0.75% active; AID 588334;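 active = mean activation of at least 80% with every replicate also reaching 80%; inconclusive = mean reaches 80% but some replicate falls short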;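 note: 0% = neutral control wells and 100% = parthenolide positive control wells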
Wnt act: activators of Wnt/beta-catenin signaling. Wnt/beta-catenin reporter cell assay, activator, plate reader. 300,000 tested, 1.2% active. AID 743398. activation, % at 9.35 µM; in the data active = activation above about 30%, passing the limit was not always enough; inconclusive = no clear call, values can overlap the other calls;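 note: 0% = neutral control wells and 100% = positive control wells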
esBAF inh: blocks esBAF chromatin remodeling in mouse ES cells; reporter increase, % at 12.5 µM; Bmi1-luciferase knock-in reporter, 24 h; 100% = twice the neutral-well signal; AID 602393; 350,000 tested, 2% active; in the data active = activation above about 40%; inconclusive = no clear call, values can overlap the other calls;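 note: 0% = median of the plate's neutral control wells and 100% = double that signal; a rise in the Bmi1 reporter signal indicates esBAF inhibition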
Statin myotox sup: protects C2C12 myotubes from simvastatin toxicity | ATP luminescence, 48 h; scaled: DMSO 0, geranylgeraniol control 100 | rescue of ATP level, % at 7.49 µM | 330,000 tested, 0.78% active;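 active = mean ATP rescue above about 67%, or every replicate alone reaching that limit, limit read from the data, passing the limit was not always enough; inconclusive = no clear call, values can overlap the other calls; inactive = mean under the limit and some replicate under it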;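 note: myotubes were challenged with 10 µM simvastatin during compound exposure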
* marks the source's active call; other numbers are inactive results; ? = inconclusive; . = no result shown. The list is not random: actives were taken first. Their share in the collection is about 3.1%.

SMILES	Rtt109 HAT inh	MITF act	Wnt act	esBAF inh	Statin myotox sup
CCc1ccc(OCC(=O)O/N=C(\N)c2ccccn2)cc1	.	.	48*	.	.
COc1ccc(Cc2nc3ccc(C(=O)N(C)Cc4cc(C)[nH]n4)cc3o2)cc1OC	-3	5	1	2	5
O=C(O)C[C@@H]1C=C[C@H](NC(=O)c2ccccc2F)[C@H](CO)O1	.	.	.	4	-4
CCOC(=O)C1CCN(C(=O)c2cc3c(ccc4ccccc43)o2)CC1	-13	96*	42*	71*	-10
NC(N)=NC(=O)c1nc(Cl)c(N2CCCCCC2)nc1N	27	126*	21	59*	-36
CCSc1nnc(NC(=O)c2ccccc2)s1	-5	104*	23	.	.
Cc1ccc(NC(=O)NC(=O)N(c2ccccc2)S(C)(=O)=O)cc1	-6	.	.	76*	-8
COc1ccc(N/N=C(\C#N)C(=N)N2CCCCC2)cc1	-6	57	23	65*	-18
COc1cccc(C(=O)Nc2c[nH]c(=O)[nH]c2=O)c1	2	4	9	-6	3
CO[C@H]1CN(C)C(=O)c2ccc(NC(=O)NC(C)C)cc2OC[C@@H](C)N(CCC(F)(F)F)C[C@H]1C	.	.	.	3	9
CN1C(=O)c2cc(NC(=O)NC3CCCC3)ccc2OC[C@H]2O[C@H](CC(=O)O)CC[C@H]21	.	.	.	-4	13
COC(=O)CNc1c(-c2ccccc2)nc2ccc(Br)cn12	.	.	.	50*	.
CCC(=O)Nc1ccc2c(c1)C(=O)N(C)[C@@H]1CC[C@@H](CC(=O)NCC3CC3)O[C@@H]1CO2	.	.	.	4	3
C[C@@H]1CN([C@H](C)CO)C(=O)c2cccc(NS(C)(=O)=O)c2O[C@H]1CN(C)C	.	.	.	2	8
O=S(=O)(Nc1ccc(-c2nc3cccnc3s2)cc1)c1cccs1	-4	.	1	31	-29
COc1cc(C)ccc1OCCCOc1cc(C)ccc1Cl	10	35	.	28	156*
Cc1ccc2occ(/C=N/NC(=O)c3ccccc3O)c(=O)c2c1	11	-14	-1	12	-87
COc1ccc(OC)c(NC(=O)c2cc(-c3cc(C)ccc3O)n[nH]2)c1	5	2	3	0	-58
O=C(NCCOc1ccccc1F)c1ccc2c(=O)n3c(nc2c1)CCC3	-2	44	46*	6	6
C[C@@H]1CN([C@H](C)CO)C(=O)c2cc(NS(=O)(=O)c3cccs3)ccc2O[C@H]1CN(C)Cc1ccc(C(F)(F)F)cc1	.	.	.	1	-19
Cn1c(=O)oc2cc(S(=O)(=O)Nc3ccc4c(c3)OCO4)ccc21	5	-3	2	45*	-5
O=C(NCc1ccco1)c1ccc2ccccc2c1	-1	90*	.	72*	5
COC(=O)c1ccc(NC(=O)c2cccc(NC(=O)c3ccco3)c2)cc1	4	.	-2	-10	5
O=C(CNc1ccc(Br)cc1)c1ccc(Br)s1	4	77	12	58*	11
CCCCC(=O)NC(=S)Nc1cccc(C(=O)O)c1	-17	-1	0	44*	2
SMILES	Rtt109 HAT inh	MITF act	Wnt act	esBAF inh	Statin myotox sup
Cc1ccc(-c2cc(N)n(-c3ccc(F)cc3)n2)cc1	7	100*	9	.	.
O=C(NCCc1ccccc1)c1ccc(Cl)nc1	2	59	39*	-7	7
O=C(Nc1ccc2oc(-c3ccccc3)nc2c1)C1CCCO1 (configuration not stated)	10	88*	24	.	.
Cc1ccc(S(=O)(=O)Nc2ccc3c(c2)C(=O)N([C@H](C)CO)C[C@@H](C)[C@@H](CN(C)Cc2ccccc2)O3)cc1	.	.	.	-3	-6
CC1=NN(c2ccccc2)C(=O)/C1=C/c1ccc(Cl)cc1	2	.	0	-3	-17
C[C@@H]1CCCCO[C@@H](CN(C)Cc2ccccc2)[C@H](C)CN([C@@H](C)CO)C(=O)c2cc(NC(=O)Nc3ccc(F)cc3)ccc2O1	.	.	.	1	.
COc1cc2nn(-c3ccccc3N)nc2cc1OC	.	.	42*	.	.
O=C(/C=C/c1ccc(Cl)c(Cl)c1)Nc1cccnc1	-10	?	2	42*	-25
Cc1cc(=O)oc2cc(NC(=O)C(C)Oc3ccc(F)cc3)ccc12 (configuration not stated)	-10	22	2	3	3
